According to PubChem BioAssay AID1645879 (National Center for Advancing Translational Sciences (NCATS), 2021):
Inconclusive results are not listed. Activity calls are given as the source filed them. The call rests on the fitted dose curve; in most records, active means well fitted inhibition curve with a large enough effect; inconclusive means small, poorly fitted or top-dose-only effect; inactive means no such curve, though single readings can be large or run the other way.

Assay: Counterscreen qHTS assay for inhibitors of N-terminal methyltransferase 1 (NTMT1): SPKRIA Counterscreen Assay
Settings: biochemical qHTS; series mostly up to 99.2 µM; activity change, negative = inhibition: at the top concentration
From the text: Assay Submitter (PI): Rong Huang Ph.D,
Purdue University, West Lafayette, IN 47907
The N-terminal methytransferase 1 is the first methyltransferase that methylates protein alpha-N-amines and plays an important role in regulating cell mitosis, chromatin interactions and DNA repair. It is observed to be over-expressed in various cancer patient tissues like malignant melanoma and colorectal cancer tissues. Knockdown of NTMT1 in cancer cells causes cell mitotic defects and enhances sensitivity to DNA damaging chemotherapeutics. […] These critical cellular processes in which NTMT1 is implicated, coupled with emerging links to cellular dysfunction, strengthen the inference that NTMT1 is a compelling novel anticancer target. Progress have been made in understanding the molecular properties of NTMT1 and the biological consequences of protein alpha-N-terminal methylation, but there are no specific small molecule probes available for NTMT1 to fully characterize its MTase activity. To address this unmet need, a panel of assay is created and established to enable quantitative high-throughput screening (qHTS) for novel, potent, and selective small molecule NTMT1 inhibitors. Two orthogonal qHTS that use different reagents (ThioGlo vs. MTaseGlo) are developed for primary robotic screening against the NCATS chemical library of more than 400,000 small molecules. Identified inhibitors are reacquired, validated, and further characterized.
MTaseGlo Assay is a luminescence screen that measure the activity of methyltransferases based on the reaction product S-adenosyl homocysteine (SAH). The substrate SAM is converted to SAH upon enzyme activation. MTase-Glo reagent and detection solution convert SAH to ATP and measure the light from the luciferase reaction. Nicotinamide N-methyltransferase (NNMT) is a cystolic enzyme that catalyzes the transfer of a methyl group from the co-factor SAM onto the substrate, nicotinamide (NA) to form 1-methyl-nicotinamide (MNA) and SAH. NNMT MTaseGlo assay is used as a counterscreen to evaluate selectivity of identified inhibitors.
SPKRIA and Ac-RCC-10 control is provided by the Huang laboratory.
PROTOCOL TABLE; SEQUENCE No. (e.g., 1, 2, 3, etc.); […] (e.g., Cells, Incubation, Reagent, etc.); VALUE; DESCRIPTION
1; Reagent; 3 uL; dispense assay buffer.
2; Compound; 23 nL; pin compounds and control into the assay plate.
3; Time; 15 min; room temperature incubation.
4; Reagent; 1 uL; dispensed [4x] substrate or buffer.
5; Time; 30 min; incubate at room temperature.
6; Reagent; 1 uL; dispense MTase-Glo Reagent (R).
7; Time; 30 min; incubate at room temperature.
8; Reagent; 5 uL; dispense [1x] MTase-Glo Detection Solution to allow for ADP to be converted to ATP.
9; Centrifugation; 1,000 RPMs; assay plates were centrifuged.
10; Incubation; 30 min; room temperature.
11; Detection; Luminescence; ViewLux plate reader (clear filter, 10 second exposure).
NOTES (numbers refer to Sequence numbers above; values are from representative experiments)
1; Dispense the assay buffer into Greiner 1536-well black / solid bottom assay plate (Greiner Bio One, Monroe, NC).
2; Pin control inhibitor Ac-RCC1-10 at a final concentration range of 234 nM to 143 uM using a Wako Pin Tool (Wako Automation USA) equipped with a 1536-slotted pin array (Wako Automation, Richmond, VA). Pin compound library into the assay plates (columns 5 - 48) at a final concentration range of 97 nM to 250 uM.
3; Incubate the assay plates at room temperature.
4; Dispense 1 uL of substrate SPKRIA solution (final concentration 1 uM) or 1 uL buffer was added to the wells bringing the final assay volume to 4uL. The assay plate was covered with metal lids.
5; Incubate the assay plate at room temperature.
6; Dispense 1 uL of 5x MTase-Glo Reagent in the assay plate.
7; Incubate at room temperature to allow for SAH to be converted to ADP
8; Dispense 5 uL of 5x MTase-Glo Detection Solution in the assay plate to allow for ADP to be converted to ATP.
9; Assay plates were centrifuged for 15 seconds.
[…]

Which “activity change, negative = inhibition” value does the source give for `COc1ccccc1C(=O)Nc1onc2c1CCCC2` here?
Its value is -7.37% (inactive).

Which “activity change, negative = inhibition” value does the source give for `C1CCC(C(CC2CCCCN2)C2CCCCC2)CC1` (stereo not given) here?
Its value is 2.45% (inactive).

With `COCCCNC(=O)CSc1c2c(nc3ccc(Cl)cc13)CCCC2` as the compound, how does the “activity change, negative = inhibition” value read?
Its value is -12.4% (inactive).

Which Potency does the source give for `Cc1nc(C)c(-c2ccc3ncnc(NCc4ncc[nH]4)c3c2)s1` here?
Its Potency is 44.7 µM (active).

For `NC(=O)C1CCN(c2nc(-c3ccccc3Cl)cs2)CC1`, which “activity change, negative = inhibition” value is on record?
The value was 0.963% (inactive).

For `O=c1c2cc3c(cc2nc2sc(Nc4ccccc4)nn12)OCO3`, which “activity change, negative = inhibition” value is on record?
Its value is -18.4% (inactive).

Which Potency does the source give for `NC(=O)C1CCN(c2nc(-c3ccc(F)cc3)cs2)CC1` here?
The Potency was 44.7 µM (active).

Which Potency does the source give for `COc1cc2ncnc(Nc3cccc(Cl)c3)c2cc1OC` here?
The Potency was 22.4 µM (active).

For `O=C(O)c1cccc(-c2noc(-c3ccccc3F)n2)c1`, which “activity change, negative = inhibition” value is on record?
Its value is -28.1% (inactive).

For `CCc1cc(C(N)=S)ccn1`, which “activity change, negative = inhibition” value is on record?
Its value is -17.3% (inactive).

For `CC(=O)C1CCC2C3CCC4=CC(=O)CCC4(C)C3CCC12C` (stereo not given), which “activity change, negative = inhibition” value is on record?
The value was 1.56% (inactive).

Which “activity change, negative = inhibition” value does the source give for `Cc1cc(C)n2c(Nc3c(C)cccc3C)c(-c3ccsc3)nc2n1` here?
Its value is -2.07% (inactive).

With `CCCn1c(/C=C/c2ccccc2)nc2ccccc21` as the compound, how does the “activity change, negative = inhibition” value read?
Its value is -35.4% (inactive).

For `NC(=O)C1CCN(c2nc(-c3ccc4c(c3)CCO4)cs2)CC1`, which “activity change, negative = inhibition” value is on record?
Its value is -3.4% (inactive).

For `COc1ccc2[nH]c(S(=O)Cc3ncc(C)c(OC)c3C)nc2n1` (stereo not given), which “activity change, negative = inhibition” value is on record?
The value was 3.15% (inactive).

For `Cc1cc2c(s1)c1cnn(Cc3ccc(C)c(F)c3)c(=O)c1n2C`, which “activity change, negative = inhibition” value is on record?
The value was -3.26% (inactive).

With `COc1ccc(C(=O)Nc2noc3ccccc23)cc1` as the compound, how does the Potency read?
The Potency was 39.8 µM (active).

With `O=C(Nc1noc2ccccc12)c1c(F)cccc1F` as the compound, how does the “activity change, negative = inhibition” value read?
Its value is -19.7% (inactive).

With `c1cncc(-c2ccc3ncnc(NCc4cccs4)c3c2)c1` as the compound, how does the Potency read?
Its Potency is 44.7 µM (active).

With `COc1cccc(C(=O)Nc2nc3c(s2)CCCC3)c1` as the compound, how does the Potency read?
Its Potency is 50.1 µM (active).

With `OCc1cccc(-c2noc(-c3ccccc3F)n2)c1` as the compound, how does the “activity change, negative = inhibition” value read?
Its value is -24.6% (inactive).

With `CCCNC(=O)CSc1c(CCC)cnc2c1c(=O)n(C)c(=O)n2C` as the compound, how does the “activity change, negative = inhibition” value read?
The value was -10.3% (inactive).

Which “activity change, negative = inhibition” value does the source give for `Nc1nc2c(s1)C(c1ccccc1Cl)CC(=O)N2` (stereo not given) here?
The value was -13.1% (inactive).

With `NC(=O)C1CCN(c2nc(-c3cccc4ccccc34)cs2)CC1` as the compound, how does the “activity change, negative = inhibition” value read?
Its value is -9.6% (inactive).

For `Oc1cccc(Nc2nc(-c3ccccc3)nc3ccccc23)c1`, which Potency is on record?
The Potency was 20 µM (active).

For `O=C(Nc1onc2c1CCCC2)c1ccccc1`, which “activity change, negative = inhibition” value is on record?
Its value is -12.7% (inactive).

With `Cc1cc(C)nc(NC(=S)N2CCN(c3ccncc3)CC2)c1` as the compound, how does the “activity change, negative = inhibition” value read?
Its value is 4.88% (inactive).

For `Cc1cc2c(s1)c1cnn(Cc3cccc(C)c3F)c(=O)c1n2C`, which “activity change, negative = inhibition” value is on record?
The value was -7.45% (inactive).

With `O=C(Nc1noc2ccccc12)c1ccc(F)cc1` as the compound, how does the Potency read?
Its Potency is 39.8 µM (active).

For `O=c1c(-c2ccc(O)cc2)coc2cc(O)ccc12`, which “activity change, negative = inhibition” value is on record?
Its value is -27.1% (inactive).

With `COCCCNc1ncnc2onc(-c3ccc(F)cc3)c12` as the compound, how does the Potency read?
Its Potency is 50.1 µM (active).

With `Oc1ccc(-c2nc(-c3ccc(F)cc3)c(-c3ccncc3)[nH]2)cc1` as the compound, how does the Potency read?
Its Potency is 44.7 µM (active).

With `O=c1[nH]cnc2nc[nH]c12` as the compound, how does the “activity change, negative = inhibition” value read?
The value was -6.1% (inactive).

For `Cc1cccc(-n2cnc3cc(C(=O)NC4CCCC4)ccc32)c1`, which Potency is on record?
Its Potency is 44.7 µM (active).

Which “activity change, negative = inhibition” value does the source give for `NC(=O)c1ncn([C@@H]2O[C@H](CO)[C@@H](O)[C@H]2O)c1N` here?
Its value is -24% (inactive).

For `Clc1ccc2ncc(-c3cccc(NC4CCNC4)n3)n2c1` (stereo not given), which “activity change, negative = inhibition” value is on record?
Its value is -12% (inactive).

With `CC[C@H](c1ccc(O)cc1)[C@@H](CC)c1ccc(O)cc1` as the compound, how does the “activity change, negative = inhibition” value read?
Its value is -8.78% (inactive).

Which “activity change, negative = inhibition” value does the source give for `C[C@]12CC[C@@H]3c4ccc(O)cc4CC[C@H]3[C@@H]1C[C@@H](O)[C@@H]2O` here?
The value was -9.61% (inactive).

Which “activity change, negative = inhibition” value does the source give for `CNc1sc(-c2cccc3ccccc23)nc1C#N` here?
Its value is -3.5% (inactive).

With `C[C@]12CCC3=C4CCC(=O)C=C4CC[C@H]3[C@@H]1CC[C@@]2(O)CC#N` as the compound, how does the “activity change, negative = inhibition” value read?
The value was 1.22% (inactive).
